{"source": "PubChem BioAssay (NCI)", "note": "Where “and” joins values, the source holds several entries; their conditions need not be identical. Equal values may be shown once. The panel holds about 83,000 compounds, 20% with a hit somewhere; the sample as a whole holds those more often.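 Interpretation: 100, growth as untreated; towards 0, rising growth inhibition; 0, no net growth; 0 to -100, cell death. Compounds scoring below 10 were considered active.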 Unmarked numbers belong to inactive results. Calls of active or inactive are those of the source.", "data": [{"system": "MDA-MB-468 breast", "assay": "NCI-60 one-dose screen, 48 h (100 = growth as untreated, 0 = no growth, -100 = all killed)", "conditions": "10 µM unless noted", "values": [{"smiles": "O=C(OC(CO)C(=O)NC12CC3CC(CC(C3)C1)C2)c1ccc(Cl)cc1", "note": "(stereo not given)", "growth": "95.3%"}, {"smiles": "CN(C)CCNC(=O)c1cccn2c(=O)c3cc4ccccc4cc3nc12", "growth": "-43.6% (active)"}, {"smiles": "CCOC(=O)c1cc2c(=O)oc3ccccc3c2oc1=O", "growth": "88.2%"}, {"smiles": "COc1cccc(/C=C\\C(=O)c2ccccc2)c1", "growth": "69.4%"}, {"smiles": "O=C(O)c1ccc(-n2cc(CNc3cccc(Cl)c3)c(-c3ccc(F)cc3)n2)cc1", "growth": "109%"}, {"smiles": "Clc1ccc2c(NCCCNC3CCCCC3)ccnc2c1", "growth": "85.3%"}, {"smiles": "COC(=O)c1c2c(c(C)[n+]([O-])c1C)C(=O)C(NCCN1CCOCC1)=CC2=O", "growth": "28.8%"}, {"smiles": "Oc1cc(O)c2c(=S)cc(-c3ccc(Cl)cc3)oc2c1", "growth": "-6.34% (active)"}, {"smiles": "Cc1ccc(-c2nc3nc(-c4ccc(Cl)cc4)nc(N4CCCNCC4)c3o2)cc1", "growth": "-54.2% (active)"}, {"smiles": "COc1ccc(-c2nn(-c3ccccc3)cc2/C=C2\\SC(=O)NC2=O)cc1", "growth": "107%"}, {"smiles": "COc1cc(OC)c(S(=O)(=O)NNC(=O)c2ccncc2)cc1C(=O)/C=C/c1ccc(C)cc1", "growth": "38.3%"}, {"smiles": "Nc1c(C(=O)Nc2ccccc2Cl)sc2nc3c(cc12)C(O)CCC3", "note": "(stereo not given)", "growth": "25.7%"}, {"smiles": "NC1(N2SC(S)=C3CCCC=C32)CCCCC1", "growth": "99.9%"}, {"smiles": "CC(=O)c1cc(C(=O)c2ccc3c(c2)Sc2ccccc2N3)c2c(C)cc(C)cn12", "growth": "14%"}, {"smiles": "CCN(CC)CCOc1ccc(/C(=C(\\Cl)c2ccccc2)c2ccccc2)cc1", "growth": "-60% (active) and -6.23% (active)"}, {"smiles": "Cn1cc(-c2noc(-c3cn(C)c4ncccc34)n2)c2cc(Cl)ccc21", "growth": "91.3%"}, {"smiles": "CN1CCN(Cc2ccc(NC(=O)c3cncc(C#Cc4cnc5ccc(OCC(F)F)nn45)c3)cc2C(F)(F)F)CC1", "growth": "-65.5% (active)"}, {"smiles": "Cn1c(=O)c(S(=O)(=O)c2ccccc2)cc2ccc3c(cnn3-c3ccc(Cl)cc3)c21", "growth": "72.3%"}, {"smiles": "C[N+]1(CCc2ccccc2)CCC(CCC2CC[N+](C)(CCc3ccccc3)CC2)CC1", "note": "(stereo not given)", "growth": "28.8%"}, {"smiles": "Cc1c2ccncc2c(C)c2c1c1ccccc1n2CCCCCC(=O)O", "growth": "86.3%"}, {"smiles": "COc1cc(C2NC(=O)C(C#N)=C(Nc3cccc(C)c3)S2)ccc1O", "note": "(stereo not given)", "growth": "96.6%"}, {"smiles": "Oc1c(C(Nc2ccccc2)c2ccccc2)ccc2cccnc12", "note": "(stereo not given)", "growth": "17.8%"}, {"smiles": "Cc1ccc(/C=C/C(=N/N=C(N)N)c2ccccc2)cc1", "growth": "-6.79% (active)"}, {"smiles": "Cc1cc(Cl)ccc1NC(=O)/C(Cl)=C1/Sc2ccccc2NC1=O", "growth": "95.1%"}, {"smiles": "COc1cc2c(cc1OC)-c1ccc3cc4c(cc3c1N(CCCn1ccnc1)C2)OCO4", "growth": "-63.7% (active)"}, {"smiles": "Cc1cccc(/C=C2\\CN(C(=O)OC(C)(C)C)C/C(=C\\c3cccc(C)c3)C2=O)c1", "growth": "103%"}, {"smiles": "COc1ccc2ncccc2c1Cc1c(OC)ccc2ncccc12", "growth": "8.37% (active)"}, {"smiles": "C=C(CNCCO)[C@@H]1CC[C@]2(CO)CC[C@]3(C)[C@H](CC[C@@H]4[C@@]5(C)CCC(N)C(C)(C)[C@@H]5CC[C@]43C)[C@@H]12", "note": "(stereo not given in full)", "growth": "-40.9% (active)"}, {"smiles": "COc1cc2cc(OC(C)=O)c3cc4c(cc3c2c(OC)c1OC)OCO4", "growth": "96.4%"}, {"smiles": "O=C(Cn1cc(CN2C(=O)c3ccc([N+](=O)[O-])cc3C2=O)nn1)Nc1ccc(F)cc1Cl", "growth": "97.9%"}, {"smiles": "Nc1ccc(Sc2ccc3c4c2cccc4c(=O)n2c4ccccc4nc32)cc1", "growth": "43.5%"}, {"smiles": "CCCCCc1c(C)[nH]c(/C=C2\\N=C(c3ccc[nH]3)C=C2Oc2ccc(Cl)cc2)c1C", "growth": "-16.4% [100 µM] (active)"}, {"smiles": "CCOC(=O)c1c(C)nc2c(c1N)/C(=C/c1ccccn1)C(=O)N2Cc1ccccc1", "growth": "-49.5% (active)"}, {"smiles": "CCn1c2ccc(O)cc2c2c(C)c3c[n+](C)ccc3c(C)c21", "growth": "-31.2% (active)"}, {"smiles": "COc1cccc(C2CC(=O)Nc3cc4c(cc32)OCO4)c1OC", "note": "(stereo not given)", "growth": "73.2%"}, {"smiles": "N#Cc1c(-c2ccc(Cl)cc2)nc2c(c(-c3ccccc3)nn2-c2ccccc2)c1-c1ccc(O)cc1", "growth": "31.2%"}, {"smiles": "COc1ccc(-c2nn(-c3ccc(NC(=O)Nc4ccc(Cl)c(C(F)(F)F)c4)cc3)cc2-c2ccncc2)cc1Cl", "growth": "-46.4% (active)"}, {"smiles": "C/C(=N\\Nc1ccccc1)c1ccc(NC2=CC(=O)c3ccccc3C2=O)cc1", "growth": "35.7%"}, {"smiles": "O=C(Nc1cccc(C(F)(F)F)c1)Oc1ccc(Cl)c2cccnc12", "growth": "-27.2% (active)"}, {"smiles": "COc1ccc(C2CC(c3ccccc3)=NN2C(=O)c2cc(OC)c(OC)c(OC)c2)cc1O", "note": "(stereo not given)", "growth": "41.3%"}]}]}
